Values joined by “and” are separate entries in the source; they are usually repeats but may differ in a detail not shown here. Identical values can stand only once. Inconclusive results are not listed. A structure can be active in one record and inactive in another. Active and inactive are the calls of the source. Unless noted, calls follow the shape of the dose curve; as a rule, active = well fitted cell-killing curve with a large enough effect in the repeat runs; inconclusive = weak or mixed curves, or effect the other way; inactive = no such curve, though single readings can be large or run the other way.
% is scaled to controls: 0 for no effect and ±100 for the full control effect.

For the first test, the target named is Peroxisome proliferator-activated receptor gamma (Homo sapiens) (UniProt P37231). The test can be described thus: qHTS assay to identify small molecule agonists of the peroxisome proliferator-activated receptor gamma (PPARg) signaling pathway (AID 743094; active = well fitted activation curve with a large enough effect in the signal ratio in the repeat runs, not every such curve was filed as active; the % refers to the signal ratio). Particulars: HEK293H PPARg-UAS-bla, beta-lactamase FRET ratio, 17 h; series mostly up to 57 µM; activation: at the top concentration. The method in brief: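 Reporter activation was scored by fluorescence of cleaved LiveBLAzer B/G substrate (1 h, room temperature) in PPARg-bla HEK293H cells previously treated 17 h at 37C with DMSO-dissolved compounds.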
Peroxisome proliferator-activated receptor gamma (Homo sapiens), sequence (P37231 whole entry, looked up): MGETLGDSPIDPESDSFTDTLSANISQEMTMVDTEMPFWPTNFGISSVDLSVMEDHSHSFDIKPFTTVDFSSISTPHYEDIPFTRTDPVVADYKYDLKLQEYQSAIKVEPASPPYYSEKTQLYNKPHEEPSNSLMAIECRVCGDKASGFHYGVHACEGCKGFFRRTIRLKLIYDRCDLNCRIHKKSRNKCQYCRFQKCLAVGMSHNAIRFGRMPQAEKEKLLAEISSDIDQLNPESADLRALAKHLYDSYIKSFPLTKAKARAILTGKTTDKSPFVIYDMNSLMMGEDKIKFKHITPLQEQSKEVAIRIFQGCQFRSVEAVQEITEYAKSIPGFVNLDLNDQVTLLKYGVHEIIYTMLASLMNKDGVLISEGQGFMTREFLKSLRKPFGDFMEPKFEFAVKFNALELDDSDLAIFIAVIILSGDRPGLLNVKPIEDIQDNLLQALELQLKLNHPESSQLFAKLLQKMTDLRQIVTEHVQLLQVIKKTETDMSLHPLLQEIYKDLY
As to `O=C(Cl)OCCOCCOC(=O)Cl`, the “activation” value was 5.61% (inactive).

As to `Nc1cccc2ccccc12`, the “activation” value was -11.9% [at 78.9 µM] (inactive).

As for `CCC1(CCC(C)C)C(=O)NC(=O)NC1=O`, the “activation” value is -0.317% (inactive). Same read-out and setting: the value for `CN1CC[C@]23c4c5ccc(O)c4O[C@H]2[C@@H](O)C=C[C@H]3[C@H]1C5` was -11.8% (inactive); that for `COc1ccc(C(=O)c2c(C)n(CCN3CCOCC3)c3ccccc23)cc1` was -0.0719% (inactive). On the same count and under the same terms, the value for `O=C1c2ccccc2C(=O)N1SC(Cl)(Cl)Cl` was -0.245% (inactive); that for `CCC1(C2=NCCN2)Cc2ccccc2O1` (stereo unspecified) was -4.75% (inactive); that for `CCCCCCCCn1sccc1=O` was 12.3% [at 78.9 µM] (inactive). Consider `CN1C[C@H](C(=O)N[C@]2(C)O[C@@]3(O)[C@@H]4CCCN4C(=O)[C@H](Cc4ccccc4)N3C2=O)C=C2c3cccc4[nH]cc(c34)C[C@H]21`, for which the Potency result is “inactive”.

Turning to `C[C@]12CC[C@H]3[C@@H](CCC4=CC(=O)CC[C@@H]43)[C@@H]1CC[C@@H]2OC(=O)CCc1ccccc1`, the “activation” value was -4.91% (inactive). On to `O=C(O)COc1cc(Cl)c(Cl)cc1Cl`, for which the Potency result is “inactive”.

In the case of `CN(C)C(=O)Nc1cccc(OC(=O)NC(C)(C)C)c1`, the “activation” value is -8.01% (inactive).

As for `Nc1ccccc1C(=O)OCCc1ccccc1`, the Potency entry was “inactive”. As for `CC(C)CCCCCCCOC(=O)c1ccccc1C(=O)OCCCCCCCC(C)C`, the “activation” value is -4.41% (inactive). The same measure, in the same setting: then `COC1=CC(=O)O[C@@H](/C=C/c2ccc3c(c2)OCO3)C1`, with 3.31% (inactive). The same measure, in the same setting: the value for `CC(C)[C@@H](C(=O)O[C@@H](C#N)c1cccc(Oc2ccccc2)c1)c1ccc(Cl)cc1` was 2.72% (inactive). In the case of `C[C@@H]1C[C@@H]([C@H](O)CC2CC(=O)NC(=O)C2)C(=O)[C@@H](C)C1`, the Potency entry is “inactive”.

For a further test the target is unchanged. The test can be described thus: qHTS assay to identify small molecule antagonists of the peroxisome proliferator-activated receptor gamma (PPARg) signaling pathway (AID 743191; calls by dose curve; also: nearly all actives have a fitted effect of over 30% in size; also: potency is read from the fitted curve at half-maximal effect). Particulars: HEK293H PPARg-UAS-bla, beta-lactamase ratio, antagonist, 17 h; series mostly up to 62.6 µM; ratio activity, negative = inhibition: at the top concentration. An outline of the steps:
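GeneBLAzer PPARg UAS-bla HEK293H cells, 5 h post-plating, exposed to compounds 17 h at 37C. LiveBLAzer B/G FRET substrate added for 1 h at room temperature; beta-lactamase reporter read by fluorescence intensity.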
With `Nc1cccc2ccccc12`, the “ratio activity, negative = inhibition” value was -12.4% (inactive).

For `CN1CC[C@]23c4c5ccc(O)c4O[C@H]2[C@@H](O)C=C[C@H]3[C@H]1C5`, the “ratio activity, negative = inhibition” value is 9.72% [at 81.1 µM] (inactive). For the compound `CCCCCCCCCCCCN=C(N)N`, the ratio activity, negative = inhibition was -16.9% [at 2.7 µM] (inactive). Regarding `CN1C[C@H](C(=O)N[C@]2(C)O[C@@]3(O)[C@@H]4CCCN4C(=O)[C@H](Cc4ccccc4)N3C2=O)C=C2c3cccc4[nH]cc(c34)C[C@H]21`, the Potency is 43.8 µM (active) and inactive. Regarding `COC1=CC(=O)O[C@@H](/C=C/c2ccc3c(c2)OCO3)C1`, the “ratio activity, negative = inhibition” value is -25.5% (inactive).

System in another test: not listed separately
Nature of the test: qHTS assay to identify small molecule antagonists of the peroxisome proliferator-activated receptor gamma (PPARg) signaling pathway - cell viability counter screen (AID 743194). Also: nearly all actives have a fitted effect of over 55% in size. Also: potency is read from the fitted curve at half-maximal effect. Particulars: PPARg-bla HEK293H viability, CellTiter-Glo luminescence, 17 h; Potency: co-treated with 50 nM rosiglitazone; series mostly up to 62.6 µM; activity change, negative = cytotoxicity: at the top concentration. The method in brief: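 Cytotoxicity counter screen in PPARg-bla HEK293H cells, same wells as reporter assay. Compounds plus 50 nM rosiglitazone (final) for 17 h at 37 C, then viability read by CellTiter-Glo luminescence.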
Take `O=C(Cl)OCCOCCOC(=O)Cl`: the “activity change, negative = cytotoxicity” value is 38.2% (inactive).

For `Nc1cccc2ccccc12`, the “activity change, negative = cytotoxicity” value is -2.26% (inactive). For `c1ccc2c(c1)-c1cccc3cccc-2c13`, the Potency entry is “inactive”. On to `CCC1(CCC(C)C)C(=O)NC(=O)NC1=O`, for which the “activity change, negative = cytotoxicity” value was -0.58% [at 81.1 µM] (inactive). The same measure, in the same setting: the value for `O=C1NC(=O)C(=O)C(=O)N1` was 9.8% [at 81.1 µM] (inactive).

Regarding `Clc1ccc(Cl)c(Cl)c1`, the “activity change, negative = cytotoxicity” value is 8.37% (inactive).

On to `[Cl-].[Cl-].[Hg+2]`, for which the Potency was 21.8 µM (active) and 21.9 µM (active). For the compound `CN1CC[C@]23c4c5ccc(O)c4O[C@H]2[C@@H](O)C=C[C@H]3[C@H]1C5`, the “activity change, negative = cytotoxicity” value is -8.46% [at 81.1 µM] (inactive). The same measure, in the same setting: the value for `COc1ccc(C(=O)c2c(C)n(CCN3CCOCC3)c3ccccc23)cc1` was -18.8% [at 62.6 µM] (inactive).

`O=C1c2ccccc2C(=O)N1SC(Cl)(Cl)Cl`: the Potency is 2.19 µM (active).

`O=C(O)c1cc(I)cc(I)c1I`: the “activity change, negative = cytotoxicity” value is 26.6% [at 81.1 µM, co-treated with 50 nM rosiglitazone] (inactive).

On to `CCC1(C2=NCCN2)Cc2ccccc2O1` (stereo unspecified), for which the “activity change, negative = cytotoxicity” value is 0.0971% (inactive). Still for that read-out and setting: the value for `O=C(O)C(Cl)(Cl)Br` was -2.67% [at 81.1 µM, co-treated with 50 nM rosiglitazone] (inactive). As to `C[CH2][Hg][S]c1ccccc1C(=O)O`, the Potency was 2.45 µM (active) and 8.41 µM (active). Still for that read-out and setting: then `CCCCCCCCn1sccc1=O`, with 34.7 µM (active) and 28.9 µM (active).

Regarding `CC1(C)[C@H](C(=O)O[C@H](C#N)c2cccc(Oc3ccccc3)c2)[C@@H]1C=C(Br)Br`, the Potency entry is “inactive”. For `CCCCCCCCP(=O)(O)O`, the “activity change, negative = cytotoxicity” value was 9.64% (inactive). Regarding `CN1C[C@H](C(=O)N[C@]2(C)O[C@@]3(O)[C@@H]4CCCN4C(=O)[C@H](Cc4ccccc4)N3C2=O)C=C2c3cccc4[nH]cc(c34)C[C@H]21`, the Potency result is “inactive”. For the compound `CNC(=O)Oc1cccc(N=CN(C)C)c1`, the “activity change, negative = cytotoxicity” value is -0.416% (inactive). The same measure, in the same setting: the value for `O=C(O)C(O)C(O)C(=O)O` (stereo unspecified) was 2.51% (inactive). Same read-out and setting: the value for `C=CCc1ccc(OC(=O)Cc2ccccc2)c(OC)c1` was -11.1% [at 62.6 µM] (inactive). `Cc1ncc(C[n+]2csc(CCO)c2C)c(N)n1`: the “activity change, negative = cytotoxicity” value was 14.3% (inactive). Still for that read-out and setting: then `O=C1CC[C@@]2(O)[C@H]3Cc4ccc(O)c5c4[C@@]2(CCN3CC2CC2)[C@H]1O5`, with -23.6% [at 62.6 µM] (inactive); and `C[C@]12CC[C@H]3[C@@H](CCC4=CC(=O)CC[C@@H]43)[C@@H]1CC[C@@H]2OC(=O)CCc1ccccc1`, with 1.31% [at 62.6 µM] (inactive).

Regarding `O=C(O)COc1cc(Cl)c(Cl)cc1Cl`, the Potency entry was “inactive”.

Regarding `CCCN(CCOc1c(Cl)cc(Cl)cc1Cl)C(=O)n1ccnc1`, the “activity change, negative = cytotoxicity” value was -21.8% [at 81.1 µM, co-treated with 50 nM rosiglitazone] (inactive). In the case of `O=[N+]([O-])/C=C/c1ccccc1`, the Potency is 31.4 µM (active) and 24.5 µM (active). As to `CC(C)(C)CC(C)(C)c1ccc(O)cc1`, the “activity change, negative = cytotoxicity” value was -20% (inactive). In the case of `Nc1ccccc1C(=O)OCCc1ccccc1`, the Potency entry is “inactive”.

Take `O=C(O)CCCOc1ccc(Cl)cc1Cl`: the “activity change, negative = cytotoxicity” value was 16.1% (inactive). Still for that read-out and setting: then `COC1=CC(=O)O[C@@H](/C=C/c2ccc3c(c2)OCO3)C1`, with -5.33% (inactive). On the same count and under the same terms, the value for `CC(C)(C)OOC(C)(C)CCC(C)(C)OOC(C)(C)C` was -0.89% (inactive). `CC(C)[C@@H](C(=O)O[C@@H](C#N)c1cccc(Oc2ccccc2)c1)c1ccc(Cl)cc1`: the Potency entry was “inactive”.

Consider `C[C@@H]1C[C@@H]([C@H](O)CC2CC(=O)NC(=O)C2)C(=O)[C@@H](C)C1`, for which the “activity change, negative = cytotoxicity” value is -25% (inactive).

The values are drawn from PubChem BioAssay (Tox21).
